Activity calls are given as the source filed them. Unless noted, no rule for the calls is given here.

Experiment [1] in a line: compounds binding Alexa647 anti-His antibody – biochemical, small-molecule microarray, 635 nm fluorescence, artefact control for SMM control protein annotation, primary screen (AID 1128).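 Also: score merges feature fluorescence with signal-to-noise for each printed compound spot.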 The settings on record: higher = more signal.
For experiment [2], the system named is Human papillomavirus type 1a E7 protein (residues 1-88). Kind of experiment: HPV1a E7 small-molecule binders, primary screen, biochemical, small-molecule microarray, residues 1-88, 635 nm (AID 1129). The settings on record: small-molecule microarray binding, fluorescence 635 nm; higher = more signal.
Experiment [3] addresses Focal adhesion kinase 1 (Homo sapiens) (UniProt Q05397). Description: PTK2 protein binding on printed compound slides – biochemical, small-molecule microarray, 635/667 nm fluorescence, BSA, DTT, primary screen (AID 1130).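 Also: composite of spot emission at 667 nm and signal to noise over triplicate slides.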 To be noted: 635 nm fluorescence, higher = more signal.
For experiment [4], the system named is Fibrinogen (Alexa647-labelled). Kind of experiment: Alexa647-fibrinogen binding to printed small molecules – biochemical, small-molecule microarray, 635/667 nm fluorescence, artefact control for SMM control-protein annotation, profiling panel (AID 1131).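 Also: z-score merges 667 nm fluorescence with per-spot signal-to-noise over triplicate slides.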 The settings on record: fibrinogen-A647 binding fluorescence, higher = more signal.
The target in experiment [5] is Follistatin (Homo sapiens) (UniProt P19883). Kind of experiment: FST protein binding to printed compounds – biochemical, small-molecule microarray, 635/667 nm fluorescence, primary screen (AID 1132). The settings on record: 635 nm fluorescence, higher = more signal.
Follistatin (Homo sapiens), sequence (P19883 whole entry, looked up): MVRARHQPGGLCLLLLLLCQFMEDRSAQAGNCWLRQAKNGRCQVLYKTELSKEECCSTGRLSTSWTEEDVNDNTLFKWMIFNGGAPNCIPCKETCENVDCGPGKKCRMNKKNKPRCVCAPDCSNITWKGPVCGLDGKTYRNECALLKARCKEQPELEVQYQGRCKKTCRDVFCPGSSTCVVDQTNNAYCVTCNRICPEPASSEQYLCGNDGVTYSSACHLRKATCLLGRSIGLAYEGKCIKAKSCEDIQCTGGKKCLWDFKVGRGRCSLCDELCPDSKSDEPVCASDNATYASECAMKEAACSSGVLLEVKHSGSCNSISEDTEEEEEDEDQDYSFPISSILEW
For experiment [6], the target named is Fibroblast growth factor 2 (Homo sapiens) (UniProt P09038). Description: basic fibroblast growth factor binding to printed compounds – biochemical, small-molecule microarray, 635/667 nm fluorescence, primary screen (AID 1133). To be noted: FGF2, fluorescence 635/667, higher = more signal.
Fibroblast growth factor 2 (Homo sapiens), sequence (P09038 whole entry, looked up): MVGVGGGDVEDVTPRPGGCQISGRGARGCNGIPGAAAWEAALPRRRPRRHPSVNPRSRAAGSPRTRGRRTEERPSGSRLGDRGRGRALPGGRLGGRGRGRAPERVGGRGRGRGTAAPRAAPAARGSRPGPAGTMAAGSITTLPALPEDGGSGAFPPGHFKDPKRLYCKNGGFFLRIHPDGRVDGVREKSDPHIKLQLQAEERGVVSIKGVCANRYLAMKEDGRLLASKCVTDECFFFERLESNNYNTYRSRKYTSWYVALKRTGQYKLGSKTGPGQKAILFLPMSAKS
The nature of experiment [7]: JC-1 mitochondrial potential readout, lung cancer cells – cell-based, A549, JC-1 fluorescence, basal, 24 h, 100 nL, profiling panel (AID 1138).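 Also: A549 lung adenocarcinoma cells under basal conditions with no added stimulus; test concentration not given here.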 The settings on record: higher = more signal.
Another experiment relates to Lefty1. Description: Lefty1 protein binding to printed compounds – biochemical, small-molecule microarray, 635/667 nm fluorescence, primary screen (AID 1139). The settings on record: fluorescence 635/667, higher = more signal.
The test system of experiment [8] is wheat germ agglutinin (Triticum aestivum), Alexa647-labelled. Description: Alexa647-WGA lectin binding to printed small molecules – biochemical, small-molecule microarray, 635/667 nm fluorescence, artefact control for SMM control-protein annotation, profiling panel (AID 1140).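 Also: score merges 667 nm feature emission with signal to noise over triplicate slides.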 The settings on record: WGA-A647 binding, 635 nm fluorescence, higher = more signal.
The target of experiment [9] is Luciferin 4-monooxygenase (Photinus pyralis) (UniProt P08659). Description: inhibition of purified Photinus pyralis luciferase – biochemical, luminescence, purified enzyme, 2006 set, primary screen (AID 1141).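 Also: cell-free assay with purified firefly luciferase at 100 ng per well in PBS; test concentration not given here.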 To be noted: purified firefly luciferase, SteadyGlo luminescence, 30 min; higher = more signal, called active from +8 up or from −8 down.
Luciferin 4-monooxygenase (Photinus pyralis), sequence (P08659 whole entry, looked up): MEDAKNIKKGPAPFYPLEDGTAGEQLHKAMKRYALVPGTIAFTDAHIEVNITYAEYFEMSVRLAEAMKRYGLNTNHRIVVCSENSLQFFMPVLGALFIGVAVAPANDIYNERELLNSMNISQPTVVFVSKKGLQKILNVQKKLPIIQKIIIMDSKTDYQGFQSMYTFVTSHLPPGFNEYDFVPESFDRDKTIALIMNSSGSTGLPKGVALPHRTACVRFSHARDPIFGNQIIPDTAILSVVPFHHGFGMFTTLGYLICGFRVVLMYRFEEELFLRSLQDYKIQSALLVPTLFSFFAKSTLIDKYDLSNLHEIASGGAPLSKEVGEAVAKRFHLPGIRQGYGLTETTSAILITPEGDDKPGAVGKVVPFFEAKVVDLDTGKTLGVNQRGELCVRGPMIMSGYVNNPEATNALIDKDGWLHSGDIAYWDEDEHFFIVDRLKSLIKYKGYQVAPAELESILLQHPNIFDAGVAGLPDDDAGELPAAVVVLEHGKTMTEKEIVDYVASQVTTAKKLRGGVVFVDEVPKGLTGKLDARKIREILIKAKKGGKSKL
Experiment [10] relates to Wnt5a (protein binding on small-molecule microarray). Description: small molecules binding Wnt5a protein – biophysical, small-molecule microarray, 635/667 nm fluorescence, primary screen (AID 1142).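 Also: fluorescence read at 667 nm with signal to noise per printed feature.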 To be noted: 635 nm fluorescence, higher = more signal.
The nature of experiment [11]: ATP-based viability of Huh7 replicon cells – cell-based, CellTiter-Glo luminescence, basal, 48 h, cytotoxicity control for HCV replication inhibitor project, primary screen (AID 1143).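 Also: Huh7 hepatoma cells carrying a hepatitis C replication reporter with no stimulus; test concentration not given here.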 The settings on record: higher = more signal, called active from +8 up or from −8 down. In general terms: A replicon is a self-replicating genome or part of one, used to study replication in cells.

Experiment [12] can be described thus: Pseudomonas biofilm growth suppression – PAO1 strain, BacTiter-Glo luminescence, LB-PBS, primary screen (AID 1144). The settings on record: P. aeruginosa PAO1 biofilm, 12 h, higher = more signal.
The nature of experiment [13]: basal CRE-LacZ reporter activity in PC12 – cell-based, unstimulated, primary screen (AID 1145). The settings on record: no forskolin, luminescence, 4.5 h, higher = more signal, called active from +8 up or from −8 down.
A short description of experiment [14]: forskolin-driven CRE-LacZ activity in PC12 – cell-based, CRE-LacZ reporter, forskolin-stimulated, primary screen (AID 1146).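 Also: PC12 cells with 6xCRE LacZ reporter stimulated by forskolin 10 µM; beta-galactosidase reporter signal reflecting CREB driven transcription.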 The settings on record: luminescence, 4.5 h, higher = more signal, called active from +8 up or from −8 down.
The target in experiment [15] is Streptavidin (Streptomyces avidinii) (UniProt P22629). Kind of experiment: compounds binding control protein streptavidin – biophysical, small-molecule microarray, 635/667 nm fluorescence, artefact control for SMM compound annotation, primary screen (AID 1147).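 Also: signal reflects streptavidin binding to arrayed compounds as a control protein.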 The settings on record: higher = more signal.
Streptavidin (Streptomyces avidinii), sequence (P22629 whole entry, looked up): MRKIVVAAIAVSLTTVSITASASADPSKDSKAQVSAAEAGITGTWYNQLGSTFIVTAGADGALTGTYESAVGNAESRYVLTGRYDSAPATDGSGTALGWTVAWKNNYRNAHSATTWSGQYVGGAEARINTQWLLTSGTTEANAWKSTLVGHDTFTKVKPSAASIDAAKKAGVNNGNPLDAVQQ
Experiment [16] is described as follows: probe aInhba binding on compound microarray – biochemical, small-molecule microarray, 635/667 nm fluorescence, primary screen (AID 1148).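 Also: score merges 667nm spot fluorescence with signal-to-noise for antibody binding to printed compounds.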 To be noted: higher = more signal.
Experiment [17] concerns the target Torsin-1A (Homo sapiens) (UniProt O14656). Description: TOR1A wild-type binding on microarray – cell lysate, small-molecule microarray, lysate, 635/667 nm, primary screen (AID 1149). To be noted: COS7 hTOR1A-WT lysate, 635 nm fluorescence, higher = more signal.
For experiment [18] the target is unchanged. Description: torsin A mutant lysate binding on microarrays – cell lysate, small-molecule microarray, COS7 lysate, 635/667 nm fluorescence, primary screen (AID 1150).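 Also: score pools 667 nm emission and signal to noise measuring lysate protein binding.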 The settings on record: COS7 hTOR1A mutant lysate, 635 nm fluorescence, higher = more signal.
Experiment [19] relates to Sonic hedgehog protein (Shh). Description: Sonic hedgehog microarray binding compounds – biochemical, small-molecule microarray, 635/667 nm fluorescence, primary screen (AID 1151).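 Also: Shh protein binding to compounds spotted on small-molecule microarray slides; score combines spot fluorescence intensity with signal-to-noise across triplicate slides.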 The settings on record: 635 nm fluorescence, higher = more signal.

Focal adhesion kinase 1 (Homo sapiens), sequence (Q05397 whole entry, looked up): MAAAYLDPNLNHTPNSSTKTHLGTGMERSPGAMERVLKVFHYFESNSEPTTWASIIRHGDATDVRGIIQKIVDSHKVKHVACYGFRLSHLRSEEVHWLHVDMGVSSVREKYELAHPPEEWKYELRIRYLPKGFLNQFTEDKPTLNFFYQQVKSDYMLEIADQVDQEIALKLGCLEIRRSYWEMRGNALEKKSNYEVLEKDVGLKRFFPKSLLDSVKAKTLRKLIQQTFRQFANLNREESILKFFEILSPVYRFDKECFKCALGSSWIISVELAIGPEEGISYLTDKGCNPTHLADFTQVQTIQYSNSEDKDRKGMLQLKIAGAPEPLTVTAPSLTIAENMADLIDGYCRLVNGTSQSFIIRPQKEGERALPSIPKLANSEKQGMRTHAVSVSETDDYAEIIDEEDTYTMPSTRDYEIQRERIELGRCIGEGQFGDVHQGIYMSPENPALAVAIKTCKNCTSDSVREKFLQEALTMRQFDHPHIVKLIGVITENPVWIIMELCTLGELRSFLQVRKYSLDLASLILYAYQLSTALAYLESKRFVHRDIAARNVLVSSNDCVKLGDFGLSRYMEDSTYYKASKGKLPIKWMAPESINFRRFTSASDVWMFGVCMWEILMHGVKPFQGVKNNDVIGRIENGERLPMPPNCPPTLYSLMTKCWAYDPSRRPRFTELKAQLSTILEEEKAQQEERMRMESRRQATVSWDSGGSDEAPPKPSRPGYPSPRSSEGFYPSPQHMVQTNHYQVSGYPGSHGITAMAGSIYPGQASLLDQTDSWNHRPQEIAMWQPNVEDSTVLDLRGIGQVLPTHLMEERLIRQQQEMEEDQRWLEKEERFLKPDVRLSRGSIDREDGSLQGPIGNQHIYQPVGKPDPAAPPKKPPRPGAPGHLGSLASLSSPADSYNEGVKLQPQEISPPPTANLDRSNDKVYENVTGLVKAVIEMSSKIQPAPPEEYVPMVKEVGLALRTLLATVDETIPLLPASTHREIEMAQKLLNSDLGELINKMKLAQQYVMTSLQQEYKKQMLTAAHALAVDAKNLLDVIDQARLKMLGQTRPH
Torsin-1A (Homo sapiens), sequence (O14656 whole entry, looked up): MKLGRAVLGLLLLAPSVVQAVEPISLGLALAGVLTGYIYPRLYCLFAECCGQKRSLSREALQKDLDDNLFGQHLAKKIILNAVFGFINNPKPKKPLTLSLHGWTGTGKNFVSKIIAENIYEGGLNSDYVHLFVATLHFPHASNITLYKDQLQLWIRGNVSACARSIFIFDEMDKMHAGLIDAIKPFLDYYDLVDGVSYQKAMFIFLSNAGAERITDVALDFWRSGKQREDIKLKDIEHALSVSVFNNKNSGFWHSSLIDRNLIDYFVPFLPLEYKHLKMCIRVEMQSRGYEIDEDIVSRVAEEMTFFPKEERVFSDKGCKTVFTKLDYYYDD

With `O=C1c2ccccc2[C@](Cc2ccccc2I)(C(=O)NC2CC2)[C@H](c2ccc(CO)cc2)N1Cc1ccccc1C(F)(F)F`, the composite z-score in experiment [1] was 0.0698; in experiment [2], 0.749; in [3], -0.226; in [4], 0.938; in [5] it was 1.15; in experiment [6], 0.0532. For the same molecule, the composite z-score in the experiment on Lefty1 was 1.26; in experiment [8], 1.15; in experiment [10] it was -0.15; in experiment [15], 0.671; in experiment [16], 1.25; in the experiment with Torsin-1A (Homo sapiens) [17], 0.147. The composite z-score in the experiment with Torsin-1A (Homo sapiens) [18] is 0.16; in [19], 0.792. Besides, the z-score in experiment [7] was -0.254; in experiment [9], 0.0135 (inactive); in [11] it was -4.84 (inactive); in experiment [12], -0.0186 (inactive); in experiment [13] it was 0.764 (inactive); in experiment [14] it was -0.5 (inactive).
`O=C1C2C=CC(C(O)c3ccc4c(c3)OCO4)N(Nc3ccccc3)C2C(=O)N1c1ccccc1` (stereo not given): the composite z-score in experiment [1] is 0.496; in experiment [2], 1.21; in experiment [3], 0.617; in experiment [4], 0.979; in experiment [5] it was 1.03; in experiment [6] it was -0.337. Further, the composite z-score in the experiment with Lefty1 was 0.153; in [8], 0.942; in experiment [10] it was 0.096; in [15] it was 1.52; in experiment [16] it was 0.143; with Torsin-1A (Homo sapiens) [17] it was -0.277. Moreover, the composite z-score with Torsin-1A (Homo sapiens) [18] is 0.426; in [19] it was 0.0743. Moreover, the z-score in experiment [7] is 0.279; in experiment [9] it was 0.465 (inactive); in experiment [11] it was -0.924 (inactive); in [12], -0.648 (inactive); in experiment [13], 0.44 (inactive); in experiment [14], 0.993 (inactive).
On to `COCCCNC(=O)[C@@]1(c2ccc([N+](=O)[O-])cc2)CC(=O)N(C(C)C)[C@@H]1c1ccc(CO)cc1`, for which the composite z-score is -0.92 in experiment [1]; -0.085 in experiment [2]; 0.756 in experiment [3]; -0.779 in [4]; 0.559 in experiment [5]; 0.352 in [6]. Also, the composite z-score in the experiment on Lefty1 was -0.0938; in [8], 0.174; in experiment [10], 0.0039; in [15] it was -0.934; in experiment [16], 0.315; in the experiment with Torsin-1A (Homo sapiens) [17], 0.722. Besides, the composite z-score came out at 1.05 with Torsin-1A (Homo sapiens) [18] and 0.0776 in [19]. For the same molecule, the z-score was 0.296 in experiment [7]; -0.985 (inactive) in experiment [9]; 0.433 (inactive) in experiment [11]; 0.797 (inactive) in experiment [12]; 0.495 (inactive) in experiment [13]; 0.0212 (inactive) in [14].
Consider `CCCCC(=C=CC[C@H](O)c1ccc(OCCO)cc1)C[C@H](O)COCc1ccccc1`, for which the composite z-score in experiment [1] was 0.522; in experiment [2], 0.0648; in experiment [3], 0.477; in [4], -0.56; in experiment [5] it was 0.163; in experiment [6], 0.501. The composite z-score with Lefty1 was 0.235; in experiment [8] it was -0.0019; in [10] it was -0.0866; in [15] it was -0.499; in [16], -0.145; in the experiment with Torsin-1A (Homo sapiens) [17], -0.327. Further, the composite z-score was found to be 0.388 in the experiment with Torsin-1A (Homo sapiens) [18] and 0.571 in experiment [19]. Moreover, the z-score in experiment [7] was 2.19; in experiment [9] it was -1.22 (inactive); in experiment [11] it was -0.92 (inactive); in experiment [12], 0.403 (inactive); in experiment [13], 10.3 (active); in experiment [14], 0.434 (inactive).
Consider `C[C@]1(C(=O)O)c2ccccc2C(=O)N(Cc2ccc(OC(F)(F)F)cc2)[C@H]1c1ccc(CO)cc1`, for which the composite z-score in [1] is 1.1; in experiment [2] it was 0.409; in experiment [3], 0.609; in experiment [4], 0.0748; in experiment [5], -0.156; in experiment [6] it was -0.381. Besides, the composite z-score is -0.685 in the experiment with Lefty1; 0.596 in experiment [8]; 0.386 in experiment [10]; -0.129 in experiment [15]; 0.053 in experiment [16]; 0.45 with Torsin-1A (Homo sapiens) [17]. The composite z-score with Torsin-1A (Homo sapiens) [18] was 0.522; in [19], -0.261. Further, the z-score was 0.447 in experiment [7]; 0.0795 (inactive) in [9]; -0.17 (inactive) in experiment [11]; -0.526 (inactive) in experiment [12]; 0.118 (inactive) in [13]; -0.48 (inactive) in experiment [14].

(Values after PubChem BioAssay.)
